Data on 28 compounds can be found in the supplement of paper PMC10981050.

Structures can show the parent of a compound that is named as a salt.

For the assay, the system named is OCI-AML2. Put plainly: cell viability relative to vehicle control; higher = less cytotoxic. The note with it: 10 µM; SRSF2 genotype: wt/wt. In outline: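 Four leukaemia lines, as CRISPR-edited mutant clones and isogenic wild-type clones, were tested against Selleck bioactive, kinase and epigenetic probe libraries after removal of identity-inconsistent compounds. Cells were exposed to a single 10 µM dose for 48 h, and CellTiter-Glo luminescence was then read. Viability was calculated relative to the on-plate vehicle control.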
`Clc1ncnc2nc[nH]c12` [6-Chloropurine]: the cell viability turned out to be 87.9%.

For `CCC1=C[C@@H]2CN(C1)Cc1c([nH]c3ccccc13)[C@@](C(=O)OC)(c1cc3c(cc1OC)N(C)[C@H]1[C@@](O)(C(=O)OC)[C@H](OC(C)=O)[C@]4(CC)C=CCN5CC[C@]31[C@@H]54)C2` [Vinorelbine Tartrate], the cell viability stood at 3.83%.

As to `Cc1nccn1CC1CCc2c(c3ccccc3n2C)C1=O` (stereo not drawn) [Ondansetron hydrochloride (Zofran)], the cell viability was 101%.

As for `CC(C)=CCCC(C)(O)C1CCC2(C)C1C(O)CC1C3(C)CCC(O)C(C)(C)C3CCC12C` [(20S)-Protopanaxadiol], the cell viability is 93.5%.

Regarding `C[C@@H]1O[C@@H](O[C@@H]2[C@@H](O)[C@H](OCCc3ccc(O)c(O)c3)O[C@H](CO)[C@H]2OC(=O)/C=C/c2ccc(O)c(O)c2)[C@H](O)[C@H](O)[C@H]1O` [Verbascoside], the cell viability is 92.5%.

Regarding `C=C1C[C@@]23CC[C@H]4[C@@](C)(CCC[C@@]4(C)C(=O)O)[C@@H]2CC[C@]1(O[C@@H]1O[C@@H](CO)[C@@H](O)[C@H](O)[C@@H]1O[C@@H]1O[C@@H](CO)[C@@H](O)[C@H](O)[C@@H]1O)C3` [Steviolbioside], the cell viability was determined as 103%.

For `CNc1ccc([N+](=O)[O-])c(Nc2ccc3[nH]ncc3c2)n1`, the cell viability is 26.6%.

`CN(C)/N=N/c1[nH]cnc1C(N)=O` [Dacarbazine (DTIC-Dome)]: the cell viability came to 112%.

With `Cc1ccc(CN(CC(O)COc2cccc3[nH]ccc23)C(C)(C)C)cc1` (stereo not drawn), the cell viability came to 86.2%.

With `CN1CCN(C2=Nc3cc(Cl)ccc3Nc3ccccc32)CC1` [Clozapine (Clozaril)], the cell viability was determined as 98.1%.

For the compound `C[C@]1(O)C[C@@H](O)[C@@H]2C=CO[C@@H](O[C@@H]3O[C@H](CO)[C@@H](O)[C@H](O)[C@H]3O)[C@@H]21` [Leonuride], the cell viability turned out to be 102%.

Take `CCCCCCCCCC(C)O` (stereo not drawn) [2-Undecanol]: the cell viability was found to be 105%.

As to `CC(C)(C)n1nc(-c2ccc(Cl)cc2)c2c(N)ncnc21`, the cell viability is 78.3%.

In the case of `Cc1cc(O)c(-c2ccc([C@@H](C)CN(C)C)cc2)c2c1[nH]c(=O)c1sccc12`, the cell viability came out at 7.84%.

For `CC1(C)CC[C@]2(C(=O)O)CC[C@]3(C)C(=CC[C@@H]4[C@@]5(C)CC[C@H](O)C(C)(C)[C@@H]5CC[C@]43C)[C@@H]2C1` [Oleanolic Acid (Caryophyllin)], the cell viability stood at 82.7%.

As to `C[C@@H]1CC[C@@]2(OC1)O[C@H]1C[C@H]3[C@@H]4CC=C5C[C@@H](O[C@@H]6O[C@H](CO)[C@@H](O)[C@H](O)[C@H]6O)CC[C@]5(C)[C@H]4CC[C@]3(C)[C@H]1[C@@H]2C` [Trillin], the cell viability is 98.5%.

In the case of `CCCCCCOC(=O)c1cc(=O)c(O)c2c(O)c(O)c(OC)cc2c1`, the cell viability turned out to be 42.4%.

With `CCOc1ccc(Cc2cc([C@@H]3O[C@H](SC)[C@@H](O)[C@H](O)[C@H]3O)ccc2Cl)cc1` [Sotagliflozin (LX4211)], the cell viability was found to be 96.9%.

As for `c1cc(CN2CCCNCCNCCCNCC2)ccc1CN1CCCNCCNCCCNCC1` [Plerixafor], the cell viability was determined as 96.9%.

Take `Nc1ncnc2c1ncn2C(C=O)OC(C=O)CO` (stereo not drawn) [Adenosine Dialdehyde (ADOX)]: the cell viability turned out to be 42.5%.

With `COc1ccc(CNc2nc(N3CCC[C@H]3CO)ncc2C(=O)NCc2ncccn2)cc1Cl` [Avanafil], the cell viability turned out to be 105%.

As for `CC(C)=CC(O)C/C(C)=C/COc1c2ccoc2cc2oc(=O)ccc12` (stereo not drawn) [Notopterol], the cell viability amounted to 43%.

Regarding `Cc1nc(N(C)C(=O)Cc2ccc(-c3ccccn3)cc2)sc1S(N)(=O)=O` [Pritelivir (BAY 57-1293)], the cell viability came to 95.7%.

In the case of `C[C@@H](CN1CC(=O)NC(=O)C1)N1CC(=O)NC(=O)C1` [Dexrazoxane], the cell viability came out at 99.9%.

In the case of `O=C(O)[C@H]1O[C@@H](Oc2cc3oc(-c4ccc(O)cc4)cc(=O)c3c(O)c2O)[C@H](O)[C@@H](O)[C@@H]1O` [Scutellarin], the cell viability was 109%.

For the compound `CC(C)=CCCC(C)(O)C1CCC2(C)C1C(O)CC1C3(C)CCC(O)C(C)(C)C3C(OC3OC(CO)C(O)C(O)C3OC3OC(C)C(O)C(O)C3O)CC12C` [(20S)Ginsenoside Rg2], the cell viability came out at 115%.

Consider `C=CC(=O)N[C@H]1CCOC[C@H]1Nc1ncc2cc(-c3c(Cl)c(OC)cc(OC)c3Cl)ccc2n1`, for which the cell viability stood at 72.7%.

As for `C=C[C@]1(C)C[C@@H](OC(=O)CSC(C)(C)CNC(=O)[C@H](N)C(C)C)[C@]2(C)[C@H](C)CC[C@]3(CCC(=O)[C@H]32)[C@@H](C)[C@@H]1O` [Valnemulin HCl], the cell viability came to 65.5%.

The term cell viability denotes a read-out of living cells in per cent, often relative to untreated cells.
